The values that follow come from PubChem BioAssay (Tox21).

SMILES strings stand for the structures. Records with an inconclusive call do not appear. Unmarked numbers belong to inactive results. Calls come from the whole dose curve; as a rule, active = well fitted cell-killing curve with a large enough effect in the repeat runs; inconclusive = weak or mixed curves, or effect the other way; inactive = flat fitted curve, though single readings scatter.
% is set by controls: 0 for no effect and ±100 for the full control effect.

A short description of the assay: qHTS RealTime-Glo MT Cell Viability Assay in HEK293 cells - 24 hour (AID 1224886). Note: top concentration of the series differs between compounds; nearly all actives have a fitted effect of over 50% in size. As to conditions: RealTime-Glo luminescence; series mostly up to 76.8 µM; activity change, negative = cytotoxicity: at the top concentration. The source says: National Center for Advancing Translational Sciences [NCATS]
NIH Chemical Genomics Center [NCGC]
U.S. Environmental Protection Agency [EPA]
National Institutes of Environmental Health Sciences [NIEHS]
National Toxicology Program [NTP]
U.S. Food and Drug Administration [FDA]
Measure of cell viability is critical in the cell-base assay. Analysis of cell viability is necessary for the characterization of cell responses to cytotoxic drugs and environmental stress. A RealTime-Glo MT Cell Viability Assay to monitor cell viability in real time of continues cell culture during 40 hours of compound treatment was used to screen Tox21 10K library compounds in Hek293 cells. The RealTime-Glo MT Cell Viability Assay is a nonlytic, homogeneous, bioluminescent method to measure cell viability in real time using a simple, plate-based method. The assay involves adding NanoLuc luciferase and a cell-permeant prosubstrate to cells in culture. Viable cells reduce the proprietary prosubstrate to generate a substrate for NanoLuc luciferase. This substrate diffuses from cells into the surrounding culture medium, where it is rapidly used by the NanoLuc Enzyme to produce a luminescent signal. The signal correlates with the number of viable cells, making the assay well suited for cytotoxicity studies.
Tox21 Assay Protocol Summary:
The mixture of Hek293 cell suspension and reagents were dispensed at 600cells/6 ul/well in 1536-well tissue culture treated black solid bottom plates using a Multidrop dispenser. After the assay plates were incubated at a 37 C/5% CO2 incubator for 5 hours, 23 nL of compounds dissolved in DMSO, positive and negative controls was transferred to the assay plate by a pintool work station. The plates were incubated at 37 C for 40 hours. The luminescence intensity were measured at 0h, 8h, 16h, 24h, 32h and 40h time points using ViewLux plate reader during compound treatment.
Consider `O=C(O)Cc1cccc(-c2cc(CCCCCCc3ccc(O[C@H]4O[C@H](CO)[C@@H](O)[C@H](O)[C@@H]4O)c(-c4cccc(CC(=O)O)c4)c3)ccc2O[C@H]2O[C@H](CO)[C@@H](O)[C@H](O)[C@@H]2O)c1`, for which the activity change, negative = cytotoxicity was -1.38% [at 0.29 µM].

For the compound `CCCOCCOCCOCCO`, the “activity change, negative = cytotoxicity” value is -17.9%.

Turning to `CCCCOC(=O)C(C)OC(=O)CCC` (stereo not given), the “activity change, negative = cytotoxicity” value was 13.9%.

Consider `Cc1nc([N+](=O)[O-])cn1-c1ccc([N+](=O)[O-])cc1`, for which the “activity change, negative = cytotoxicity” value was -0.408% [at 35.3 µM].

In the case of `Cc1cccc(NC(=S)N(C)C)c1`, the “activity change, negative = cytotoxicity” value was -6.7%.

`Nc1cc(C(=O)O)ccc1Cl`: the “activity change, negative = cytotoxicity” value is 0.676%.

For `Nc1ccc(S(=O)(=O)NC(=O)c2ccccc2)cc1`, the “activity change, negative = cytotoxicity” value was 7.35% [at 35.3 µM].

Take `Nc1c(NC/C=C\COc2cc(CN3CCCCC3)ccn2)c(=O)c1=O`: the activity change, negative = cytotoxicity is 3.04% [at 15.8 µM].

As to `c1ccccc1`, the “activity change, negative = cytotoxicity” value is -0.404%.

For `O=C(O)CCNC(=O)c1ccccc1`, the “activity change, negative = cytotoxicity” value is -1.19% [at 35.3 µM].

For `CO[Si](CCCCl)(OC)OC`, the “activity change, negative = cytotoxicity” value is 22%.

On to `CCCCC[Si](OCC)(OCC)OCC`, for which the “activity change, negative = cytotoxicity” value was -19.6%.

Regarding `CCOC(=O)CCCCCCCCC(=O)OCC`, the “activity change, negative = cytotoxicity” value was 0.357%.

In the case of `COC(OC)C(C)c1ccccc1` (stereo not given), the “activity change, negative = cytotoxicity” value was 1.62%.

As to `Cn1c(=O)c2c(ncn2CC2OCCO2)n(C)c1=O`, the “activity change, negative = cytotoxicity” value is 7.82% [at 35.3 µM].

`C=C[Si](C)(C)O[Si](C)(C)C=C`: the “activity change, negative = cytotoxicity” value was -0.825%.

With `Cc1c(C(C)C)c(=O)n(-c2ccccc2)n1C`, the “activity change, negative = cytotoxicity” value is 3.05% [at 35.3 µM].

Consider `CNC(=O)NC`, for which the “activity change, negative = cytotoxicity” value was 2.93%.

With `Cc1ccc2c(c1)c1c3n2CCNC3CCC1` (stereo not given), the “activity change, negative = cytotoxicity” value is -0.145% [at 35.3 µM].

Take `CN=C(NC#N)NCCSCc1csc(N=C(N)N)n1`: the “activity change, negative = cytotoxicity” value is 0.959% [at 35.3 µM].

With `NS(=O)(=O)c1cc2c(cc1Cl)NC(C(Cl)Cl)NS2(=O)=O` (stereo not given), the “activity change, negative = cytotoxicity” value is 1.78% [at 35.3 µM].

As to `CC(=O)N(CC(O)CO)c1c(I)c(C(=O)NCC(O)CO)c(I)c(C(=O)NCC(O)CO)c1I` (stereo not given), the “activity change, negative = cytotoxicity” value is 3.39% [at 35.3 µM].

For the compound `O=S(=O)(O)c1cc(O)ccc1O`, the “activity change, negative = cytotoxicity” value was 8.03%.

On to `CCN(CCO)c1cccc(C)c1`, for which the “activity change, negative = cytotoxicity” value is 13.2%.

Turning to `CC(=O)/C=C/c1ccco1`, the “activity change, negative = cytotoxicity” value was 10.7%.

Turning to `CC1=CC[C@H](CC=O)C1(C)C`, the “activity change, negative = cytotoxicity” value was 4.51%.

As for `CNCc1ccccc1`, the “activity change, negative = cytotoxicity” value is -1.03% [at 35.3 µM].

Turning to `CCOC(=O)CC#N`, the “activity change, negative = cytotoxicity” value is 0.34%.

For the compound `F[Si-2](F)(F)(F)(F)F`, the “activity change, negative = cytotoxicity” value is 0.278%.

Turning to `CCCCCCCCCCCCCCCC(=O)NCCO`, the “activity change, negative = cytotoxicity” value was -3.91% [at 35.3 µM].

As for `COc1cc(C=O)ccc1OC(=O)C(C)C`, the “activity change, negative = cytotoxicity” value is -1.92%.

With `CCCCC(CC)COC(=O)c1ccccc1` (stereo not given), the “activity change, negative = cytotoxicity” value was 1.9%.

Turning to `CC(C)(CO)[C@@H](O)C(=O)NCCCO`, the “activity change, negative = cytotoxicity” value is 0.508% [at 35.3 µM].

For `CCC(=O)c1ccc(O)cc1`, the “activity change, negative = cytotoxicity” value was -0.173% [at 35.3 µM].

For `C[Si]1(C)N[Si](C)(C)N[Si](C)(C)N1`, the “activity change, negative = cytotoxicity” value was 11.6%.

In the case of `O=[Si]=O`, the “activity change, negative = cytotoxicity” value is -0.873%.

`Nc1ccc(S(=O)(=O)Nc2ccccn2)cc1`: the “activity change, negative = cytotoxicity” value was -0.0665% [at 35.3 µM].

On to `CCCCCC(=O)OCC`, for which the “activity change, negative = cytotoxicity” value was 10.8%.

Take `COCCOCCOCCOC`: the “activity change, negative = cytotoxicity” value is -1.4%.

For the compound `CCC(C)N` (stereo not given), the “activity change, negative = cytotoxicity” value was -9.26%.
